We go through 62 compounds from PubChem BioAssay AID1789 (The Scripps Research Institute Molecular Screening Center, 2009).

Screen size: about 290,000 compounds; about 2,700 (0.93%) were called active. Only a selection was taken, and actives are over-represented in it overall. Values without a mark were called inactive.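 Rule for the calls: active = inhibition above the screen-wide mean plus 3 SD, computed separately per campaign (cut at about 16% in these data); inactive = the rest.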

This assay deals with Heat shock protein HSP 90 (rabbit reticulocyte lysate; luciferase refolding). In words: inhibitors of HSP90 chaperone activity – cell lysate, luminescence, primary screen (AID 1789).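 Note: 0% = DMSO wells and 100% = 60 µM geldanamycin wells; inhibitors lower the luminescence because luciferase stays unfolded.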 To be noted: 3 h, at 5.6 µM, stronger effect = higher value.
As a reminder, the inhibition is the drop in the measured response relative to a control, in per cent. Consider `COc1ccc(-c2onc3ccc(C(C)=O)cc23)cc1`, for which the inhibition was 3.03%.

Regarding `COc1cc(/C=C2/C(=O)NN(c3cccc(Cl)c3)C2=O)cc(Br)c1O`, the inhibition was 4.77%.

Regarding `COc1ccc2[nH]c(=O)c(CN(Cc3cccnc3)S(=O)(=O)c3ccccc3F)cc2c1`, the inhibition was 1.17%.

On to `Cc1ccc2c(N)c(C(=O)c3ccccc3)sc2n1`, for which the inhibition was 1.67%.

Consider `CCOC(=O)CSc1nc2ccc(C)cc2n2cnnc12`, for which the inhibition is -0.11%.

For `Cn1cc([N+](=O)[O-])c(C(=O)Nc2cnn(Cc3ccc(F)cc3)c2)n1`, the inhibition was -0.28%.

For `COc1ccc(CNS(=O)(=O)c2cc(-c3cc(C)no3)ccc2C(C)C)cc1`, the inhibition was 6.8%.

Turning to `CCOC(=O)c1ccc(NC(=O)c2ccc(NC(=O)C3CCCO3)cc2)cc1` (configuration not stated), the inhibition is -2.21%.

Take `COc1ccccc1CNS(=O)(=O)c1c(C)[nH]c(C)c1C(=O)N1CCCCC1`: the inhibition is -3%.

As for `Cc1ccc(-c2csc(N3CCN(c4cc5c(cc4Cl)nc(-c4ccncc4)n5CCOCCO)CC3)n2)cc1`, the inhibition is 0.37%.

With `Cc1nc2ccccc2nc(C)c1=NOCc1ccc(Cl)cc1Cl`, the inhibition is -1.08%.

With `COc1cccc(/C=C/c2ccc3ccccc3n2)c1OC(C)=O`, the inhibition was 26.1% (active).

With `CCOc1ccc(OCc2ccc(C(=O)N(C)c3ccccc3)o2)cc1`, the inhibition was 23% (active).

As to `S=c1[nH]nc(-c2ccco2)n1/N=C/c1ccccc1`, the inhibition was 1.32%.

For the compound `CCSc1nnc(SCC(=O)NNC(=O)c2ccccc2F)s1`, the inhibition was -3.94%.

With `O=C(NCCCN1CCCC1=O)C(=O)NCC1OCCN1S(=O)(=O)c1ccc(Br)cc1` (configuration not stated), the inhibition was -3.67%.

`CC(C)(C)Nc1nc(-c2ccccn2)nc2ccccc12`: the inhibition is -0.49%.

Regarding `CC1CN(C(=S)SCC(=O)c2ccccc2)CC(C)O1` (configuration not stated), the inhibition is 1.9%.

Regarding `CCc1ccc(Nc2ncc3c(n2)CC(c2ccco2)CC3=O)cc1` (configuration not stated), the inhibition is 22% (active).

As to `CC1(c2ccccc2)CC(C)(C)N(C(=O)c2cc([N+](=O)[O-])cc([N+](=O)[O-])c2)c2ccccc21` (configuration not stated), the inhibition was -2.72%.

As for `Clc1ccc(Nc2nc(-c3cccs3)cs2)nc1`, the inhibition was 6.93%.

On to `Cc1ccnc(N2C(=O)c3ccccc3C2Nc2ccc3c(c2)OCCO3)c1` (configuration not stated), for which the inhibition was 1.87%.

As for `CCC(=O)Nc1c(S(=O)(=O)c2ccccc2)c2nc3ccccc3nc2n1Cc1ccccc1`, the inhibition was 5.13%.

`Cc1csc(SCC(=O)Nc2sccc2C#N)n1`: the inhibition is 17.4% (active).

For the compound `Cc1csc(NC(=O)CSc2nc(=O)cc(N)n2-c2ccc(F)cc2)n1`, the inhibition was -4.86%.

Take `Cc1sc2nc(CSCC(=O)Nc3c(Cl)cccc3Cl)[nH]c(=O)c2c1C`: the inhibition was 35.8% (active).

Regarding `Cc1cc(C(=O)COC(=O)C2CC2)c(C)n1-c1ccc(F)cc1`, the inhibition is 84.2% (active).

For the compound `CCCc1nc2ccccc2c(C(=O)OCC(=O)c2ccc3c(c2)NC(=O)CO3)c1CC`, the inhibition is 10.5%.

For `O=[N+]([O-])c1ccc(F)cc1Oc1nc(-c2cccnc2)nc2ccccc12`, the inhibition was 2.73%.

Consider `COc1cc2c(C(=O)O)c(C)n(C)c2c2ccccc12`, for which the inhibition was 1.04%.

Take `Cc1nc(COc2cc3oc(=O)cc(C)c3cc2Cl)cs1`: the inhibition is 1.76%.

Take `COc1ccc(Cl)cc1-n1c(=S)sc2c(=O)n(-c3ccc(F)cc3)c(SCC(=O)O)nc21`: the inhibition was -4.32%.

With `COc1ccc(/C=N/OCC(=O)N(Cc2ccccc2)c2ccccc2C(=O)O)cc1`, the inhibition is -2.76%.

With `COc1cccc(OCCOc2cccc(/C=N/n3cnnc3)c2)c1`, the inhibition is 10.3%.

With `Cc1cc(C)cc(C(=O)OCC(=O)NCCNC(=O)COC(=O)c2cc(C)cc(C)c2)c1`, the inhibition is -1.1%.

On to `Cn1c(=O)c2c(nc(CN3CCOCC3)n2Cc2ccccc2)n(C)c1=O`, for which the inhibition is 8.36%.

Regarding `COc1cccc(CNS(=O)(=O)c2ccc3c(c2)CC(C)N3C(C)=O)c1` (configuration not stated), the inhibition is -0.03%.

For `COCCC(=O)N1CCC(Oc2ccc(C(=O)NCc3ccon3)cc2)CC1`, the inhibition is -1.71%.

On to `O=Cc1c(Nc2ccccc2Cl)nc2ccccn2c1=O`, for which the inhibition is 0.05%.

For `O=C1CCC([N+](=O)[O-])C(c2ccccc2Br)N1` (configuration not stated), the inhibition is 78.7% (active).

Regarding `COc1cccc(C(=O)NNC(=O)/C=C/c2ccccc2)c1`, the inhibition is -8.89%.

For `Cc1cc(C)n2nc(SCC(=O)NC(=O)NCc3ccco3)nc2n1`, the inhibition was 0.53%.

Take `c1c2c(cc3sc(N4CCCCC4)nc13)OCCO2`: the inhibition is 56.8% (active).

Regarding `Cc1cc(N/C=C\C(=O)c2ccc(Cl)c(Cl)c2)no1`, the inhibition was -0.49%.

For the compound `COc1ccc(OC)c(NC(=O)c2cccc(S(=O)(=O)N3CCN(C(C)=O)CC3)c2)c1`, the inhibition was 0.82%.

Consider `O=C(CCc1c[nH]c2ccccc12)NCCOc1ccccc1`, for which the inhibition is -0.52%.

For `Cc1c(CNCCc2ccccc2)c(C(=O)O)c(C)n1-c1ccccc1`, the inhibition is 1.5%.

For the compound `Nc1ccc(-c2sc(N)nc2-c2ccccc2)cc1`, the inhibition was -4.32%.

Turning to `COc1ccc(Cl)cc1NC(=O)Cn1nc(-c2ccc(C)cc2)n(C)c1=S`, the inhibition was 17.9% (active).

`COc1ccccc1Cc1nc(-c2ccc(C)cc2)no1`: the inhibition is 3.61%.

`COc1ccc(/C=N/NC(=O)c2ccc3c(c2)OCCO3)c(OC)c1`: the inhibition is 2.94%.

Consider `CC(C)c1ccc(NC(=O)C2CCCN(S(=O)(=O)c3cccnc3)C2)cc1` (configuration not stated), for which the inhibition was -1.95%.

With `O=c1oc(/C=C/c2ccccc2)nc2ccccc12`, the inhibition was 21% (active).

On to `Cc1nc2cc(NC(=O)NC3CC3)ccc2n1C`, for which the inhibition is -3.15%.

On to `Oc1c(C=Nc2cccc3nsnc23)ccc2ccccc12`, for which the inhibition was 36.7% (active).

Regarding `O=C(Nn1cnc2ccccc2c1=O)c1ccccc1`, the inhibition was -3.95%.

For the compound `O=C(/C=C/c1ccc2c(c1)OCO2)NCc1cn2cc(Cl)ccc2n1`, the inhibition is -0.84%.

For `CCOC(=O)N1CCN(C(=O)COCc2cc(-c3ccc4c(c3)OCO4)on2)CC1`, the inhibition is -2.54%.

For `Cc1n[nH]c(C)c1S(=O)(=O)N1CCCC(C(=O)Nc2ccc(Br)cc2)C1` (configuration not stated), the inhibition is -0.76%.

In the case of `CCc1nc(SCC(=O)Nc2ccccc2OC)n[nH]1`, the inhibition is 37.9% (active).

For `COc1ccc(NC(=O)NN2CCN(C)CC2)c(OC)c1`, the inhibition is -1.29%.

Take `Cc1ccc(SCC(=O)NNC(=O)c2ccc(S(C)(=O)=O)cc2)cc1`: the inhibition is 2.29%.
